Screening results from PubChem.
An excerpt weighted towards active compounds, which were near 4% of everything screened.
FAS-TE inh: blocks the thioesterase domain of human fatty acid synthase | P49327 | recombinant FAS-TE, OMFH fluorogenic substrate, fluorescence endpoint | inhibition, % at 15 µM | 0.67% of 360,000 active | AID 602261;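 active = compounds whose normalised, plate-corrected inhibition of enzyme fluorescence in the single-dose primary screen is 50% or more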;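 also: 0% = DMSO with enzyme and 100% = substrate without enzyme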
aDG glyco act: alpha-DG glycosylation activation; Pro5-aDG cells, alpha-DG glycosylation AlphaScreen (IIH6); 0% Pro5, 100% B10-LARGE cell signal; activation, % at 10 µM; 0.22% of 360,000 active;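 active = activation of at least 8% versus controls, or a plate z-score of at least 8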;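 also: Pro5 are CHO cells carrying HIG-tagged alpha-DG that lacks glycosylation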
GRIN3A LBD mod: modulates the human NR3A ligand-binding domain | NR3A LBD differential scanning fluorimetry, Tm shift; 0% = protein alone, 100% = glycine-bound protein | Tm shift relative to glycine control, % at 25 µM | 2.5% of 340,000 active;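 active = melting temperature shift of at least 10% of the positive control shift, at one fixed dose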
ADAM10 inh: ADAM10 inhibition, QFRET primary screen | inhibition, % at 7 µM | recombinant ADAM10, EDANS/DABCYL FRET peptide cleavage, 3 h | O14672 | 0.62% of 370,000 active;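 active = inhibition above a per-campaign cutoff equal to the mean of compounds falling between control-based bounds plus 3 SD, cut at about 20% in these data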;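 also: 0% = DMSO wells while the 100% control is not disclosed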
ADAM17 inh: ADAM17 inhibition, QFRET primary screen. P78536. recombinant ADAM17, EDANS/DABCYL FRET peptide cleavage. inhibition, % at 6.95 µM. 0.83% of 370,000 active. AID 720648;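 active = inhibition above the mean of compounds lying between control limits plus 3 SD, set per campaign, cut at about 8.5% in these data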;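 also: 0% = DMSO-only wells as the low control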
* marks the source's active call; other numbers are inactive results; · = no result given.

SMILES	FAS-TE inh	aDG glyco act	GRIN3A LBD mod	ADAM10 inh	ADAM17 inh
O=[N+]([O-])c1ccc(NN=Cc2cccc([N+](=O)[O-])c2)cc1	2	0	34*	-4	-2
Cn1c(N)c(C(=O)N2CCN(c3ccccc3)CC2)c(=O)n(C)c1=O	-6	0	·	-5	-2
Cc1cccc(C(=O)Oc2ccccc2/C=N/Nc2ccc([N+](=O)[O-])cc2)c1	29	0	14*	-7	-1
O=S(CCc1ccncc1)Cc1ccccc1 (configuration not stated)	-6	0	6	5	-3
CC(/C=N/NC(=O)COc1ccccc1C)=N\NC(=O)COc1ccccc1C	-4	0	12*	-9	-1
Cc1nnc(N/N=C/c2ccccc2O)n1N	-3	0	-2	-3	0
COc1cc2nc(SCc3ccc(C(F)(F)F)cc3)n(Cc3cccs3)c(=N)c2cc1OC	16	0	24*	0	-4
O=C(Nc1cccc(-c2ccccc2)c1)N1CCN(C(=O)Nc2cccc(-c3ccccc3)c2)CC1	-4	0	-1	-2	-9
CCc1nnc(NC(=O)c2nc(S(=O)(=O)Cc3cccc(C)c3)ncc2Cl)s1	0	0	0	-8	0
Cc1cccc(S(=O)(=O)c2c(N)n(/N=C/c3cccnc3)c3nc4ccccc4nc23)c1	-4	0	45*	-5	-1
Cc1ccc(C(=O)CSc2nc3ccccc3c(=O)n2-c2ccccc2)s1	-2	0	2	4	-5
CCCCOc1ccc(-c2cc(C(=O)NNC(=S)NCC)c3ccccc3n2)cc1	30	0	17*	·	·
CCOC(=O)c1sc(NC(=O)CSc2ncccn2)nc1C	-3	0	2	3	-2
COc1ccc2oc(=O)c(-c3csc(Nc4ccc(O)cc4)n3)cc2c1	2	0	11*	10	4
Cc1ccc(NC(=O)CSc2nnc(NC(=O)c3ccco3)s2)cc1	-4	0	13*	-10	-3
CCCN(C(=O)c1cc2c(s1)CCC2)c1c(N)n(Cc2ccccc2)c(=O)[nH]c1=O	1	0	0	-17	-10
Cc1ccccc1OCc1nnc(SCC(=O)Nc2ccc3c(c2)OCO3)n1C	-1	0	1	3	2
COc1ccccc1N(C)S(=O)(=O)c1ccc(Cl)c(C(=O)NNC(=O)c2ccccc2O)c1	10	0	-5	6	5
CC(=O)c1ccc(NC(=O)CSc2nnc(NC(=O)c3ccco3)s2)cc1	-4	0	19*	·	·
CCc1ccccc1NC(=O)CN(C)C(=O)COC(=O)c1cccnc1Cl	-9	0	0	-8	7
O=C(O)c1ccc(-c2noc(-c3ccccc3Cl)n2)cc1	-18	0	1	-1	1
O=C(Nc1ccc(OC(F)(F)F)cc1)Oc1ccccc1N1CCOCC1	7	0	3	4	1
CCc1cc2c(=O)n(CC(C)C)cnc2s1	-7	0	18*	-8	-2
Cc1nc2ccc(NC(=O)COc3ccccc3C)cc2s1	-8	0	32*	-3	3
COc1cc(/C=C2/C(=O)N(c3cccc(Br)c3)N=C2C)cc(OC)c1O	-6	0	15*	6	0
SMILES	FAS-TE inh	aDG glyco act	GRIN3A LBD mod	ADAM10 inh	ADAM17 inh
CC(C(=O)O)n1c(-c2ccn[nH]2)n[nH]c1=S (configuration not stated)	-8	0	-1	-2	-5
COc1cccc(C(=O)Nc2ccc(-c3nc4ccccc4o3)c(O)c2)c1	18	0	34*	-470	-132
O=C(c1cccc(S(=O)(=O)N2CCCCCC2)c1)N1CCN(c2ccccc2F)CC1	20	0	17*	11	-1
COc1cc2c(cc1NC(=O)c1cncc(Br)c1)oc1ccccc12	20	0	24*	-3	-3
O=C(CC1S/C(=N/N=C/c2cccs2)NC1=O)Nc1ccc(Cl)c(Cl)c1 (configuration not stated)	17	0	28*	-6	-3
CC1(C)CC2CC(C)(CN2C(=O)COC(=O)c2cccc([N+](=O)[O-])c2)C1 (configuration not stated)	44	0	11*	-3	-1
O=C(Nc1cccc(O)c1)c1ccc(NC(=O)c2cccs2)cc1	2	0	37*	2	1
CCn1nc(NC(=O)C(C)(C)C)c2cc3cccc(C)c3nc21	10	0	-1	-66	-26
NC1=NC2(CCCCC2)N(c2ccc(F)cc2)C(N)=N1	-6	0	20*	-6	-2
CCC(c1nnnn1C1CCCCC1)N1CCN(C2CCCC2)CC1 (configuration not stated)	-8	0	8	-7	-2
COc1ccc(Cl)cc1NC(=O)CSc1nnc(C)c(=O)n1N	1	0	13*	5	-1
COc1ccc(NC(=O)NCCC2=CCCCC2)cc1	23	0	31*	-3	2
COc1ccc(NC(=S)NC(NC(=O)c2cccc3ccccc23)C(Cl)(Cl)Cl)c([N+](=O)[O-])c1 (configuration not stated)	21	0	12*	13	8
CN(C)S(=O)(=O)c1cccc(NC(=S)Nc2cc(Cl)cc(Cl)c2)c1	26	0	11*	4	-5
CCOc1ccc(-c2c(=O)n(OCc3ccc([N+](=O)[O-])cc3)c3ccccc3[n+]2[O-])c(OCC)c1	0	0	-1	-4	-2
Cc1cccc(N2CCN(C3=NC(=O)/C(=C\c4cn[nH]c4-c4ccccc4)S3)CC2)c1	-11	0	-3	-10	-6
Cc1cc(C)cc(N(CC(=O)N2CCc3ccccc32)S(=O)(=O)c2c(C)noc2C)c1	36	1	-1	-11	-2
COc1cc(C(Nc2ccc(S(=O)(=O)N3CCC(C)CC3)cc2)C(=O)NCC2CCCO2)cc(OC)c1OC (configuration not stated)	-2	0	-2	0	-4
Cc1cccc(NS(=O)(=O)c2cccc3cccnc23)n1	-5	0	2	5	-3
O=C(N/N=C/c1ccc(O)cc1O)C1CC1	-4	0	0	-36	-14
CCOC(=O)/C(=N\O)C1=NC(C)(C)Cc2ccccc21	-15	0	-21	3	-2
COc1ccc(O)c(/C=C2/SC(=S)N(Cc3ccccc3)C2=O)c1	-45	0	16*	-7	-3
CCCN(CC(=O)Nc1ccccc1C)C(=O)c1ccc(-c2ccccc2)cc1	8	0	7	6	1
Cc1ccc(N(CC(O)Cn2c3ccccc3c3ccccc32)S(C)(=O)=O)cc1 (configuration not stated)	19	0	3	19	5
Cc1cc(NC(=O)c2ccc(C#N)cc2)n(-c2ccccc2)n1	-11	0	1	1	-1
COc1ccc(/C=C/C(=O)c2cc(F)ccc2OC(=O)c2ccccc2)cc1OC	0	0	-6	11	11*
